The record followed here is PubChem BioAssay (EPA / NIEHS).

The source made the active and inactive calls. Rule for the calls: active = hit-call score of the fitted dose curve at least 0.9, where 1 is the maximum; inactive = score below 0.9.

The assay can be described thus: CEETOX_H295R_11DCORT: CeeTox H295R High-throughput Steroidogenesis Assay for 11-Deoxycortisol (11DCORT) (AID 2283432).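 For AC50: 11-deoxycortisol secreted into the medium measured by LC-MS/MS.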 To be noted: actives raise or lower the signal. The method, then: CEETOX_H295R is a cell-based, multiplexed-readout assay that uses H295R, a human adrenal gland cell line, with measurements taken at 48 hours after chemical dosing in a 96-well plate.CEETOX_H295R_11DCORT is one of 23 assay component(s) measured or calculated from the CEETOX_H295R assay. It is designed to make measurements of hormone induction, a form of inducible reporter, as detected with absorbance signals by HPLC-MS-MS technology.Data from the assay component CEETOX_H295R_11DCORT was analyzed into 1 assay endpoint. This assay endpoint, CEETOX_H295R_11DCORT, was analyzed with bidirectional fitting relative to DMSO as the negative control and baseline of activity. Using a type of inducible reporter, gain or loss-of-signal activity using HPLC-MS-MS was used to understand synthesis of 11-Deoxycortisol in H295R cell line at 48hr of chemical exposure. To generalize the intended target to other relatable targets, this assay endpoint is annotated to the steroid hormone intended target family, where the subfamily is glucocorticoids.
Cell culture and media preparation procedures were conducted in accordance with OECD Test No. 456 guidelines, with minor modifications. H295R cells (ATCC CRL-2128) were expanded for 5 passages and frozen in batches in liquid nitrogen. Prior to the steroidogenesis assay, H295R cells were thawed and passed at least 4 times. The maximum passage was 10. Cells were maintained in a 1:1 mixture of DMEM/F12 supplemented with 5ml/L ITS+ Premix (BD Bioscience) and 12.5 ml/L Nu-Serum (BD Bioscience). After seeding cells into 96-well plates at 50-60% confluency, cells were allowed to adhere overnight. Prior to chemical testing, culture medium was replaced with 175 uL medium containing 10 uM forskolin to stimulate steroidogenesis for 48 hours. Following prestimulation, forskolin medium was replaced with medium containing test chemical solubilized in DMSO (ensuring a final concentration of 0.1% DMSO). Test chemicals were incubated for 48 hours, then the medium was removed and split into 2 vials containing approximately 75uL each, and stored at -80 C prior to hormone analysis. For steroid quantification, media samples were shipped to OpAns, LLC (Durham, NC) on dry ice, and samples were thawed to room temperature prior to liquid-liquid extraction. Steroid hormones were extracted from media samples using methyl tertbutyl ether (MTBE). An extra derivatization with dansyl chloride was included for estrogen (estrone and estradiol) detection only. Steroid hormones were separated by HPLC, eluted using a reverse phase C18 gradient with electrospray positive ionization, followed by quantification by tandem mass spectrometry (MS/MS). Data were acquired on a MassHunter Workstation Acquisition version B03.01 (Agilent Technologies, Inc.) and processed using MassHunter Quantitative Analysis for QQQ. Accuracy was determined for each hormone analyte from 3 standards to determine upper and lower limits of quantification (ULOQ and LLOQ, respectively) using a 7-point standard curve. Precision and accuracy of the extraction and quantification methods were calculated as the percent relative standard deviation (%RSD) of the spiked standards and percent spiked standard recovered, respectively. The goal was to achieve 100% accuracy (i.e., recover all spiked-in standard at quantification with minimal loss during run time) and good precision (i.e., have %RSD <15% to ensure reproducibility). Test medium was removed following chemical exposure, and cell viability was evaluated in the same wells by MTT. MTT procedures were as follows: after removal of test medium, 500 uL of 0.5 mg/ml of 3-[4,5-dimethylthiazol-2-y]2,5-diphenyltetrazoliumbromide solution was added to the cells. Following a 4-hour incubation at 37 C and 5% CO2 to allow formazan-crystal formation, the MTT solution was removed and blue formazan salt crystals were solubilized using 500uL anhydrous isopropanol with shaking for 20 minutes. […]
Take `CCOP(=S)(OCC)SCn1nnc2ccccc2c1=O`: the outcome was inactive.

On to `ClC(Cl)=C(c1ccc(Cl)cc1)c1ccccc1Cl`, for which the result was inactive.

For `N#Cc1c(-c2ccc(Cl)cc2)[nH]c(C(F)(F)F)c1Br`, the AC50 is 0.37 µM (active).

As to `CCC(C)(C)c1ccc(O)cc1`, the outcome was inactive.

For the molecule `CCCCOCCOP(=O)(OCCOCCCC)OCCOCCCC`, the molecule was called inactive.

On to `CC(=O)c1ccc(-c2ccccc2)cc1`, for which the molecule was classed as inactive.

For the molecule `CCNc1nc(Cl)nc(NC(C)(C)C)n1`, the outcome was inactive.

Turning to `O=S1(=O)OCC2C(CO1)C1(Cl)C(Cl)=C(Cl)C2(Cl)C1(Cl)Cl` (stereo unspecified), the concentration at half-maximal activity (AC50) was 7.28 µM (active).

Take `Oc1ccc(I)cc1`: the molecule was classed as inactive.

Regarding `Nc1cc2c3c(c1)C(c1ccccc1)=N[C@@H](NC(=O)c1cccnc1)C(=O)N3CC2`, the concentration at half-maximal activity (AC50) is 62 µM (active).

Take `CO/N=C(/C(=O)OC)c1ccccc1COc1ccccc1C`: the concentration at half-maximal activity (AC50) was 3.98 µM (active).

In the case of `CCCCc1ccc(O)cc1`, the molecule was called inactive.

On to `O=S(=O)(c1ccc(O)cc1)c1ccc(O)cc1`, for which the concentration at half-maximal activity (AC50) is 19.1 µM (active).

Consider `Nc1ccc([N+](=O)[O-])cc1Cl`, for which the molecule was called inactive.

As for `O=P(Oc1ccccc1)(Oc1ccccc1)Oc1ccccc1`, the AC50 is 2.92 µM (active).

As to `Nc1ccc(Cl)cc1`, the outcome was inactive.

Turning to `c1ccc(OP(Oc2ccccc2)Oc2ccccc2)cc1`, the molecule was called inactive.

With `CC(C)Nc1ccc(Nc2ccccc2)cc1`, the molecule was classed as inactive.

With `CCOP(=S)(NC(C)C)Oc1ccccc1C(=O)OC(C)C` (stereo unspecified), the AC50 was 12.8 µM (active).

Regarding `Cc1ccc(N)cc1N`, the call was inactive.

As for `COP(N)(=S)OC`, the molecule was called inactive.
